WRN inhibitor – WRN helicase (human) inhibition; WRN helicase unwinding, fluorescent forked duplex, kinetic; Potency, µM (series often up to 114 µM), for the others: at the highest dose activity change, negative = inhibition, most hits filed as inhibitors; 0.46% of 360,000 active; AID 651768; also: potency is read from the fitted curve at half-maximal effect; nearly all actives have a fitted effect of over 55% in size
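Kinetic fluorescence helicase assay: unwinding of a quenched forked DNA duplex (100 nM final) with 2 mM ATP final raises red fluorescence (525/598 nm). Compounds sat 15 min at room temperature with 20 nM WRN beforehand.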
Tb PGK inh – inhibitors of T. brucei phosphoglycerate kinase; PGK/GAPDH coupled, Kinase-Glo luminescence, 60 min; Potency, µM (titrated, usually from 57.5 µM), for inactives: top-dose activity change, negative = inhibition, actives largely listed as inhibitors; 0.043% of 380,000 active; also: potency is read from the fitted curve at half-maximal effect; nearly all actives have a fitted effect of over 60% in size
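Luminescent ATP detection (Kinase-Glo Plus) follows a 60-minute room-temperature incubation, with wells lacking PGK as controls. Buffer: 100 mM TEA (pH 7.6), 5 mM MgCl2, 0.01% Tween-20. Coupling enzyme GAPDH (100 nM final) supplies unstable 1,3-BPG in-well.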
TDP1 block – TDP1 (human) enzyme inhibition; Q9NUW8; recombinant TDP1, AlphaScreen DNA substrate cleavage; Potency, µM (series often up to 130 µM), inactives show at the top dose activity change, negative = inhibition, usual class: inhibitors; 0.28% of 350,000 active; AID 485290; also: potency is read from the fitted curve at half-maximal effect; nearly all actives have a fitted effect of over 40% in size
Target sequence (Q9NUW8 whole entry, looked up): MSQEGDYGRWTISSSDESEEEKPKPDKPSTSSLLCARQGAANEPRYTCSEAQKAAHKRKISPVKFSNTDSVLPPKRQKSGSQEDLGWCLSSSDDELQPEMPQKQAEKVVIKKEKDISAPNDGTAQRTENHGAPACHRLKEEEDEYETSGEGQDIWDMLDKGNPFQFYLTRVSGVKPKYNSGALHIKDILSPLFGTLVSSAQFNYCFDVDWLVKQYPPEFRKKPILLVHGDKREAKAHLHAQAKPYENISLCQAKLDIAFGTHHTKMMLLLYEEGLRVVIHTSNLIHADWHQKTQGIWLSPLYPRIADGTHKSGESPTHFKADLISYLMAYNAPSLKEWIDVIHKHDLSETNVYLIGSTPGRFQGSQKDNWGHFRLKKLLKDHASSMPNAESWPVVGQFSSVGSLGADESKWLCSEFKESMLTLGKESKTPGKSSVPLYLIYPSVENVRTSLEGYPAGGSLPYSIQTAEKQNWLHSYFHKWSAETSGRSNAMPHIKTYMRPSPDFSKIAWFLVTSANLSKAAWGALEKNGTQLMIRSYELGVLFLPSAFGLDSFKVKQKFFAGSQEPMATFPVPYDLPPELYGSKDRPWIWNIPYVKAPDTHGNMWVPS
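Tdp1 1 nM final; 15 min RT w/ cpd; substrate 15 nM, 5 min; beads 10 ug/ml, 10 min; AlphaScreen read. Neg ctrl: no enzyme.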
PI5P4Ka inh – PI5P4K alpha (human) kinase inhibition; PI5P4Kalpha enzyme, ADP-Glo luminescence, 60 min; hits give low values; max response, %; 1.2% of 330,000 active; AID 652105; active = max response of -50% or lower; inconclusive = between -30% and -50%; inactive = -30% or higher; also: value at the top dose of about 77 µM
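Controls without substrate or without enzyme flank wells where PI5P4Kalpha converts substrate using 5 microM ATP (final). Incubation lasts 60 minutes at room temperature; ADP formed is read by ADP-Glo luminescence.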
FEN1 inhibitor – human FEN1 inhibition. Potency, µM (titrated, usually from 114 µM), for the others: at the top dose activity change, negative = inhibition, hits mostly inhibitors. Recombinant FEN1 flap cleavage, fluorescence, 15 min. 0.35% of 390,000 active. P39748; also: potency is read from the fitted curve at half-maximal effect; nearly all actives have a fitted effect of over 65% in size
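Read-out was taken twice, immediately and after 15 min, following addition of 50 nM substrate to 10 nM FEN1 that had sat with test compound for 15 min at room temperature. Curves came from a four-parameter Hill model.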
Tb PFK block – inhibitors of T. brucei phosphofructokinase; 0.17% of 330,000 active; Potency, µM (titrated, usually from 57.5 µM), without a hit: at the top dose activity, negative = inhibition, actives largely listed as inhibitors; T. brucei PFK, ADP-Glo luminescence;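 also: potency is read from the fitted curve at half-maximal effect; 0% = uninhibited 1x PFK enzyme wells and -100% = no-enzyme wells; nearly all actives have a fitted effect of over 60% in size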
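ADP-Glo luminescence quantified ADP after 45 min at room temperature, with 1.25 nM T. brucei PFK, 0.1 mM ATP and 0.5 mM fructose-6-phosphate in pH 8.0 TEA buffer. qHTS titrations up to 57 µM; curves classified by quality.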
Active calls of the source: *; i = inactive; ? = inconclusive; / = no result shown; [ ] = dose if it differs, or a comment. In the library only some 1.5% were active in any assay of this set; here they are far more common. Unless noted, calls follow the shape of the dose curve; as a rule, active = well fitted curve in the direction sought with a large enough effect; inconclusive = small, poorly fitted or top-dose-only effect, or another doubt; inactive = no such curve, though single readings can be large; an effect the other way counts as inactive or inconclusive. Unless noted, % is scaled to controls: 0 for no effect and ±100 for the full control effect.

SMILES | WRN inhibitor | Tb PGK inh | TDP1 block | PI5P4Ka inh | FEN1 inhibitor | Tb PFK block
C/C=C\C=C\C(=O)N1CC2(CC(c3cccc(NC(=O)CC(c4ccccc4)c4ccccc4)c3)=NO2)C[C@H]1C(N)=O (some centres undefined) | -10% | -10% | -1% | -71* | -1% | -16%
NC(=O)c1c(NC(=O)CSc2nnc(-c3ccco3)n2-c2ccccc2)sc2c1CCC2 | -31% | -15% | -13% | -65* | ? | ?
O=C1NN(c2ccccc2)C(=O)/C1=C\c1cccn1-c1ccc(Cl)c([N+](=O)[O-])c1 | -11%[57.1 µM] | -5% | 9% | -63* | 2% | -5%
O=C(COC(=O)COc1ccccc1)Nc1ncc([N+](=O)[O-])s1 | ? | -15% | -8% | -53* | ? | -5%
O[C@@H]([C@H](O)[C@@H](O)CBr)[C@@H](O)CBr | / | / | 10% | / | / | /
Cc1noc(C)c1-c1ccc2ncnc(NCc3ccccc3F)c2c1 | / | / | 6% | / | / | /
Nc1ccc(C(=O)Nc2ccc3c(O)cc(S(=O)(=O)O)cc3c2)cc1 | -17%[11.6 µM] | -10% | / | -52* | ? | /
COc1cc(/C=C2/C(=O)NN(c3cccc(Cl)c3)C2=O)cc(OC)c1O | -19% | -17% | / | ? | -7% | 9%
CC(=O)OC[C@@H]1O[C@H](CCO/N=C(\C)CCN2CCCCc3nc(C)c(C)cc32)C=C[C@@H]1OC(C)=O | / | / | 4%[21 µM] | / | / | /
[O-][N+](=NC1C=Cc2ccccc21)C1C=Cc2ccccc21 (centres undefined) | / | / | / | / | -13% | /
O=C(OCc1ccccc1F)c1cnc(Cl)c(Cl)c1 | -3% | i | 89µM* | 11 | -11% | 0%
COc1cc(OC)c(/C=C/c2ccc3ccccc3[n+]2C)c(OC)c1 | / | / | / | / | 25µM* | /
COc1ccc2cc3cc(C(=O)NCc4ccc(C)cc4)oc3nc2c1 | / | -10% | 2% | / | 4% | /
CCC[n+]1c(/C=C/c2c(OC)cc(OC)cc2OC)ccc2ccccc21 | / | / | / | / | 28µM* | /
CCOc1cc(/C=C2/C(=N)N3C(=NC2=O)SN=C3S(C)(=O)=O)ccc1OS(=O)(=O)c1ccccc1 | -27% | -5% | -8% | -63* | -30% | -6%
CC(=O)C[n+]1cccc2cc(Cl)ccc21 | / | / | / | / | -1% | /
O=C(Nc1ccccc1C(=O)OCc1cc(=O)n2ccsc2n1)c1ccccc1Cl | / | -9% | -4% | / | 0% | /
O=C(C[n+]1ccccc1Br)c1ccc(I)cc1 | / | / | / | / | -12% | /
NC(=O)c1c(N)sc2c1CCCC2 | 3% | -4% | -10% | -7 | -14% | -15%
Cc1ccc(SCc2cc(=O)c3c(=O)n(-c4ccccc4)[nH]c3[nH]2)cc1 | ? | 0% | 11% | -62* | -9% | -11%
CCCC[n+]1c2ccccc2cc2ccccc21 | -36%[11.6 µM] | 2% | / | ? | 79µM* | -29%
CCCCCCCCCCCCCC[C@@H](O)[C@@H](O)[C@H](CO)NC(C)=O | / | / | 9% | / | / | /
O=[N+]([O-])c1ccccc1S(=O)(=O)NCc1ccccn1 | / | / | / | / | 9% | /
CC(NC(=O)CN1c2cccc3cccc(c23)S1(=O)=O)c1ccccc1 (centres undefined) | -12% | 3% | / | -28 | / | /
Cc1ccc2nc(-c3ccc(N=Nc4cc(S(=O)(=O)O)c5ccccc5c4O)cc3)sc2c1S(=O)(=O)O | / | / | -7% | / | 7.1µM* | /
CC(C)=CCc1cc(-c2oc3cc(O)cc(O)c3c(=O)c2O)ccc1O | -4%[11.6 µM] | ? | / | -55* | 14% | /
O=C1NN(c2cccc(Br)c2)C(=O)/C1=C/c1ccc(-c2cc([N+](=O)[O-])ccc2O)o1 | ? | ? | / | -86* | ? | 1%
Cc1nc(C(F)(F)F)ccc1C(=O)N1CCCC(C)(C(=O)O)C1 (centres undefined) | -5% | / | / | 5 | / | /
O=C(O)c1ccc(NC(=S)NC(=O)c2ccc(-c3ccc(Br)cc3)o2)cc1 | -31% | ? | 14µM* | ? | -10% | -5%
Nc1cc2nc[nH]c2cc1N | ? | -7% | 79µM* | -27 | -13% | 29%

Assay outcomes: PubChem BioAssay, National Center for Advancing Translational Sciences (NCATS)
